From PubChem BioAssay
Activity calls are given as the source filed them.

Experiments:
[1] = tested on: PRMT1 (protein arginine N-methyltransferase 1); assay: small molecules binding arginine methyltransferase PRMT1 – biochemical, small-molecule microarray, 635 nm fluorescence, primary screen (AID 1088); conditions: higher = more signal;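 also: binding of Prmt1 protein to compounds spotted on small-molecule microarray slides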
[2] = growth effects on S. cerevisiae YJM789 – YJM789 clinical isolate, OD600, 24 h, basal, primary screen (AID 1089); conditions: higher = more signal, called active from +8 up or from −8 down;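 also: growth of clinical yeast isolate S. cerevisiae YJM 789 seeded 1000 cells per well; test concentration not given here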
[3] = S. pombe growth modifiers, basal conditions – strain 972, OD600, 24 h, no modulator, primary screen (AID 1090);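 also: basal condition with compound alone and no growth modifier present; test concentration not given here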; conditions: S. pombe 972 growth, higher = more signal, called active from +8 up or from −8 down
[4] = budding yeast growth modifiers under rapamycin – strain BY4716, OD600, 96 h, primary screen (AID 1091); also: test concentration not given here; conditions: S. cerevisiae BY4716 + rapamycin, higher = more signal, called active from +8 up or from −8 down
[5] = molecular target: Torsin-1A-interacting protein 2 (Homo sapiens) (UniProt Q8NFQ8); assay: small molecules binding lysate-expressed LULL1 – cell lysate, human LULL1 lysate, 635/667 nm fluorescence, primary screen (AID 1092); conditions: small-molecule microarray, hLULL1 lysate binding, 635 nm fluorescence; higher = more signal;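 also: probe is lysate of COS7 cells overexpressing human LULL1; score merges per-feature 667 nm fluorescence with signal-to-noise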
Torsin-1A-interacting protein 2 (Homo sapiens), sequence (Q8NFQ8 whole entry, looked up): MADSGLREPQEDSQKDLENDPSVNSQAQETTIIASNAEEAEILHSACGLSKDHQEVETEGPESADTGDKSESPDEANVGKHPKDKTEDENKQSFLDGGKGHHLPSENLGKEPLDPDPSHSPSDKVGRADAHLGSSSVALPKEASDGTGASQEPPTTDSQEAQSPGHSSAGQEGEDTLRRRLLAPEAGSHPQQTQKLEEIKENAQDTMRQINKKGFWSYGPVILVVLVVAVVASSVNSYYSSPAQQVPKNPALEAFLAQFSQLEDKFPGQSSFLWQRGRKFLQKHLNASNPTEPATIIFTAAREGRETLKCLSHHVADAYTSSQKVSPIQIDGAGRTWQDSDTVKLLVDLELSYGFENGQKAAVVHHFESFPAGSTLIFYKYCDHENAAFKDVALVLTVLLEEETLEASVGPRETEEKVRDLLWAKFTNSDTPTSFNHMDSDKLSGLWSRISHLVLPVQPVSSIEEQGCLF

[6] = optical density change of DRC41 E. coli – strain DRC41, OD650, 24 h, E. coli filamentation project, primary screen (AID 1093);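 also: MC1000 strain lacking acrAB efflux and sulA so SOS filamentation is blocked; test concentration not given here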; conditions: E. coli DRC41 growth, higher = more signal, called active from +8 up or from −8 down
[7] = probe aLefty2 binding to arrayed compounds – biochemical, biotinylated probe, 635/667 nm fluorescence, primary screen (AID 1094); conditions: small-molecule microarray, higher = more signal;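 also: score merges spot fluorescence near 667 nm with spot signal-to-noise ratio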
[8] = tested on: Noggin (protein binding on small-molecule microarray); assay: small molecules binding Noggin protein – biochemical, 635/667 nm fluorescence, primary screen (AID 1095); conditions: 635 nm fluorescence, higher = more signal;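 also: score merges 667 nm feature fluorescence with signal to noise over triplicate slides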
[9] = molecular target: Neurogenic locus notch homolog protein 3 (Homo sapiens) (UniProt Q9UM47); assay: small molecules binding NOTCH3 protein – biochemical, 635/667 nm fluorescence, primary screen (AID 1096); conditions: small-molecule microarray, 635 nm fluorescence, higher = more signal
Neurogenic locus notch homolog protein 3 (Homo sapiens), sequence (Q9UM47 whole entry, looked up): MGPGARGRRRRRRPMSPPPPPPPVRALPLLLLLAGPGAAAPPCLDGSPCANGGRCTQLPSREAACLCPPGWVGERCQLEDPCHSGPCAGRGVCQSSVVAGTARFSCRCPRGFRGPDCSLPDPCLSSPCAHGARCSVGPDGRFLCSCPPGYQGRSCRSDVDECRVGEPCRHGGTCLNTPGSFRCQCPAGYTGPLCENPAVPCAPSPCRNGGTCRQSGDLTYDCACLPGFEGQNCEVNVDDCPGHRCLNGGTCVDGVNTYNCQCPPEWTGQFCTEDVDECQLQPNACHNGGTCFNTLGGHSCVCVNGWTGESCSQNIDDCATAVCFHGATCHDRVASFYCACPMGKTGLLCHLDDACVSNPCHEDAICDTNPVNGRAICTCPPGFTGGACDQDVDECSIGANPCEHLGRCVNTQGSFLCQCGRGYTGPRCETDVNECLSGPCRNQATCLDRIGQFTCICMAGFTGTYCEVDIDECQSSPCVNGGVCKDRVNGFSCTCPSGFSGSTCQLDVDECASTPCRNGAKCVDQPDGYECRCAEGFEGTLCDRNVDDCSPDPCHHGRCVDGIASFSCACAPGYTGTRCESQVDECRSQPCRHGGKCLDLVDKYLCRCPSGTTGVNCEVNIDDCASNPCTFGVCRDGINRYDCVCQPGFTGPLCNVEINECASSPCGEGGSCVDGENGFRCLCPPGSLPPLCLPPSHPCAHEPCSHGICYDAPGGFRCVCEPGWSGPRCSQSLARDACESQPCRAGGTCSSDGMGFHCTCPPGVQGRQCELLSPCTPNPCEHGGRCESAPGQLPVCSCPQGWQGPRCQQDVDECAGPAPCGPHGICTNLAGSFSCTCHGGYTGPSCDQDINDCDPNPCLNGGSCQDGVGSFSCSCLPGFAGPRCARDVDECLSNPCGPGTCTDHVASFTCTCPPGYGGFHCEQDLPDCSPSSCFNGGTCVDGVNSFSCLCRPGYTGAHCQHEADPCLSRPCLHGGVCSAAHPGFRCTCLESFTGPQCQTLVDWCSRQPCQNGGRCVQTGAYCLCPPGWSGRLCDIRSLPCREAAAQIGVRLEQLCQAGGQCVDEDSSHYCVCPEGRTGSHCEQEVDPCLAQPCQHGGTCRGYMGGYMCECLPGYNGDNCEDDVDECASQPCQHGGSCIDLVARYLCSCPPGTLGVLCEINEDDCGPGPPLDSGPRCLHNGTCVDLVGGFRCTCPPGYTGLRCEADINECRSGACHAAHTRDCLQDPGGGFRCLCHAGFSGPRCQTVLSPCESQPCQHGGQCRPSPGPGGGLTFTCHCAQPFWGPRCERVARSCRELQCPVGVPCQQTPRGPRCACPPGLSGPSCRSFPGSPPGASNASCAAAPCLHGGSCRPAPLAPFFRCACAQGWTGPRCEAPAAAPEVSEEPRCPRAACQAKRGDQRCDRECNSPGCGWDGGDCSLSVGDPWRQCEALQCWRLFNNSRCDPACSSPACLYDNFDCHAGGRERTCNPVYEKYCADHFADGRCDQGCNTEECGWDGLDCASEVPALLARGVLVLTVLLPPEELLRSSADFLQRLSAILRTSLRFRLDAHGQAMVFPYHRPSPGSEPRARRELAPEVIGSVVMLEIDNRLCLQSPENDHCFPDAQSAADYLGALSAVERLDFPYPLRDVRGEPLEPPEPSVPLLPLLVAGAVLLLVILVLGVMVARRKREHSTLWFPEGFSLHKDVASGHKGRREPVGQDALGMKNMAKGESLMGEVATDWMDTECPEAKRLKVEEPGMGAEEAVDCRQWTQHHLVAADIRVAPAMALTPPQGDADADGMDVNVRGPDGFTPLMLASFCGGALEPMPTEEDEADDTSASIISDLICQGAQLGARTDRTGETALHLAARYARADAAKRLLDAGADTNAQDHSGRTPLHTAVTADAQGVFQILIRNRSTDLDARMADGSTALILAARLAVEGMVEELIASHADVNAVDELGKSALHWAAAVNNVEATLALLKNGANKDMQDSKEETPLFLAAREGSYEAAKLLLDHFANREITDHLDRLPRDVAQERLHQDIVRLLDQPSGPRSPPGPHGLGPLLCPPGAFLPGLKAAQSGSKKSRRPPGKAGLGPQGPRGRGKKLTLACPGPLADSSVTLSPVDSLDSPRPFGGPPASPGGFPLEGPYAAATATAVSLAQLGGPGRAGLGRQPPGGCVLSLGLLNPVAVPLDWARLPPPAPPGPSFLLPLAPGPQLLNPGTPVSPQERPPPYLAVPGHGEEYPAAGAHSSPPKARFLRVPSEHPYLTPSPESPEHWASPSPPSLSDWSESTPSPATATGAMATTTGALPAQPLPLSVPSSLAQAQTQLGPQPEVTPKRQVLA

[10] = probe aEGFR binding to arrayed compounds – biochemical, biotinylated probe, 635/667 nm fluorescence, primary screen (AID 1097); conditions: small-molecule microarray, higher = more signal;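 also: probe is a biotinylated anti-EGFR antibody binding compounds printed on slides; score combines fluorescence near 667 nm and signal to noise of each spot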
[11] = tested on: Plasmodium falciparum Sir2 (PF13_0152, Sir2A); assay: Plasmodium falciparum Sir2A binding compounds – biochemical, small-molecule microarray, 635 nm fluorescence, primary screen (AID 1098); conditions: fluorescence 635 nm, higher = more signal;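 also: score merges spot fluorescence intensity with its signal-to-noise ratio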
[12] = probe aDKK1 binding to arrayed compounds – biochemical, biotinylated probe, 635/667 nm fluorescence, primary screen (AID 1099); conditions: small-molecule microarray, higher = more signal;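 also: score merges 667nm spot fluorescence with signal to noise across triplicate slides; reference of the scale not given here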
[13] = probe aCHRDL2 binding to arrayed compounds – biochemical, biotinylated probe, 635/667 nm fluorescence, primary screen (AID 1100); conditions: small-molecule microarray, higher = more signal
[14] = change in splice reporter luminescence, either direction, cell-based, HEK293, spliceosome inhibition project, primary screen (AID 1101); conditions: HEK293 splicing luciferase reporter, 24 h, higher = more signal, called active from +8 up or from −8 down;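 also: HEK293 cells carrying a splicing-competent luciferase reporter gene; test concentration not given here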
[15] = molecular target: Fibroblast growth factor 10 (Homo sapiens) (UniProt O15520); assay: compounds binding fibroblast growth factor 10 – biochemical, small-molecule microarray, 635 nm fluorescence, primary screen (AID 1102); conditions: FGF10 binding, fluorescence 635 nm, higher = more signal
Fibroblast growth factor 10 (Homo sapiens), sequence (O15520 whole entry, looked up): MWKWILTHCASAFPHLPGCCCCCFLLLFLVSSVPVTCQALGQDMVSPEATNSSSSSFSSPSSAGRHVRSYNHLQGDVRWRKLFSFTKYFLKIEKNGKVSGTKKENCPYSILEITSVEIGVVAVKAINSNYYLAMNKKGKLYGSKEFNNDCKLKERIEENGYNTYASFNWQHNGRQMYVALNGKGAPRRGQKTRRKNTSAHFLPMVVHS

[16] = tested on: glycogen synthase kinase-3 (GSK3A per assay name; protocol says GSK3B); assay: compounds binding glycogen synthase kinase-3 – biochemical, small-molecule microarray, 635 nm fluorescence, GSK3A, primary screen (AID 1103); conditions: fluorescence 635 nm, higher = more signal; also: the record names both GSK3A and GSK3B
[17] = molecular target: Epidermal growth factor receptor (Homo sapiens) (UniProt P00533); assay: compounds binding epidermal growth factor receptor – biochemical, small-molecule microarray, 635 nm fluorescence, primary screen (AID 1104); conditions: EGFR binding, higher = more signal;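 also: score merges 667 nm emission intensity with spot signal to noise over triplicate slides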
Epidermal growth factor receptor (Homo sapiens), sequence (P00533 whole entry, looked up): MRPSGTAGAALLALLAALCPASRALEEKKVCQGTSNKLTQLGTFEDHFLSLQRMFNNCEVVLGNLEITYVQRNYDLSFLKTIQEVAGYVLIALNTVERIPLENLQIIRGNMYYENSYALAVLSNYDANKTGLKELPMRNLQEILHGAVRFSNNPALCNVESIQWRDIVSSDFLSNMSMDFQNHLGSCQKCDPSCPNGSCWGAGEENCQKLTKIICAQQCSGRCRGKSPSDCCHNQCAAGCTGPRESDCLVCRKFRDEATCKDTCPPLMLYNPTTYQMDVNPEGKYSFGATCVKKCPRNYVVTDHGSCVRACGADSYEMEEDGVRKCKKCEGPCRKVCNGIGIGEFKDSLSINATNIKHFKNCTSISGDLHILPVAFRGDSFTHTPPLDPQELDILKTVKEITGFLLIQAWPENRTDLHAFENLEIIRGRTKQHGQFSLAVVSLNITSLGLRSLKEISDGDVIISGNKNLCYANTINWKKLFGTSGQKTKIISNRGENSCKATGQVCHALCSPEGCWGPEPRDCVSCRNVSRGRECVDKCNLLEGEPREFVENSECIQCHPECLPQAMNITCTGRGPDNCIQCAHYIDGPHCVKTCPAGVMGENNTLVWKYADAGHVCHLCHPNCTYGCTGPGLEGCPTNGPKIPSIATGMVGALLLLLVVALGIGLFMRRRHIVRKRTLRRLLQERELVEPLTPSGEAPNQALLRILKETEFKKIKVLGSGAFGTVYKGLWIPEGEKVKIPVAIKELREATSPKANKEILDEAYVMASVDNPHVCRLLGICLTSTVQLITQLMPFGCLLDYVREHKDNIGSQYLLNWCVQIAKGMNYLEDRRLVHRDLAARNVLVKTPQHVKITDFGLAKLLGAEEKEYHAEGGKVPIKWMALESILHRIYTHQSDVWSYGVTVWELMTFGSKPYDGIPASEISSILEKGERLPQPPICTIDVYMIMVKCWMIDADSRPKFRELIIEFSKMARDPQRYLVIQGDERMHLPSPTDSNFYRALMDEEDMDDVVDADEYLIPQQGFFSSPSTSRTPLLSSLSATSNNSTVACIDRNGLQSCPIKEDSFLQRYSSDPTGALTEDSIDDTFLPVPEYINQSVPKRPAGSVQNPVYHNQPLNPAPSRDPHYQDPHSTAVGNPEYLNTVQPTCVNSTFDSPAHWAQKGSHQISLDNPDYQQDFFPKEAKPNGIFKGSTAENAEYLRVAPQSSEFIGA

[18] = molecular target: Follistatin-related protein 3 (Homo sapiens) (UniProt O95633); assay: compounds binding follistatin-related protein 3 – biochemical, small-molecule microarray, 635 nm fluorescence, primary screen (AID 1105); conditions: FSTL3 binding, higher = more signal;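 also: score merges emission near 667 nm and signal to noise per printed spot across three slides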
Follistatin-related protein 3 (Homo sapiens), sequence (O95633 whole entry, looked up): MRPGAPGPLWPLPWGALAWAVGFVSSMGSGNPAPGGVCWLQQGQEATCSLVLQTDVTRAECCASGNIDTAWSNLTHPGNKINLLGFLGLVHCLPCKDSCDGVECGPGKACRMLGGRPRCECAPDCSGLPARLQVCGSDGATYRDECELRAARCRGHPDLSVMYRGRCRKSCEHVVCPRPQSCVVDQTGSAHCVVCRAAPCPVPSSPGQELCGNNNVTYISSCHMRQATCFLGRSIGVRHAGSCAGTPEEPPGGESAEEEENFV

[19] = molecular target: Dickkopf-related protein 1 (Homo sapiens) (UniProt O94907); assay: small molecules binding DKK1 protein – biochemical, small-molecule microarray, 635 nm fluorescence scan, primary screen (AID 1106); conditions: higher = more signal;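 also: score merges emission near 667 nm with signal to noise over three replicate slides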
Dickkopf-related protein 1 (Homo sapiens), sequence (O94907 whole entry, looked up): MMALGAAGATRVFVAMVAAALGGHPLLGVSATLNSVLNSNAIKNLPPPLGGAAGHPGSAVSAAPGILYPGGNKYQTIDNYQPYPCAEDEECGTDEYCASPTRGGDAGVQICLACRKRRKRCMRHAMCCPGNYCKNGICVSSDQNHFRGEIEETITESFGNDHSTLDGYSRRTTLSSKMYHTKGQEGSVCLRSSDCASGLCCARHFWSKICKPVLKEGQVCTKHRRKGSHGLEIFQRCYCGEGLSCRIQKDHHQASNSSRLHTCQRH

[20] = tested on: Inhibin beta A chain (activin A); assay: small molecules binding activin A – biochemical, small-molecule microarray, 635 nm fluorescence scan, primary screen (AID 1107); conditions: INHBA, higher = more signal;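 also: mouse activin A protein probed at 4.33 µg/mL on printed slides; score merges bound-protein fluorescence near 667 nm with spot signal-to-noise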

Row | Structure (SMILES) | composite z-score [1] | z-score [2] | z-score [3] | z-score [4] | composite z-score [5] | z-score [6] | composite z-score [7] | composite z-score [8] | composite z-score [9] | composite z-score [10] | composite z-score [11] | composite z-score [12] | composite z-score [13] | z-score [14] | composite z-score [15] | composite z-score [16] | composite z-score [17] | composite z-score [18] | composite z-score [19] | composite z-score [20]
1 | CCOC(=O)[C@H](CC(C)C)NC(=O)CCC1CC(OC(=O)NCCc2ccc(F)cc2)CC2(CCCC(COC(=O)NCCOc3ccccc3)O2)O1 (stereo not given in full) | 1.56 | 0.407 (inactive) | 0.374 (inactive) | -0.445 (inactive) | 2.21 | -0.552 (inactive) | -0.0965 | 0.676 | 1.11 | -0.0828 | 1.4 | -0.0843 | -0.545 | 0.119 (inactive) | 0.989 | 0.508 | 0.672 | 1.1 | 1.52 | -0.0219
2 | CCOC(=O)[C@H](Cc1ccccc1)NC(=O)CCC1CC(OC(=O)NCc2ccc3c(c2)OCO3)CC2(CCCC(COC(=O)NCCC(C)C)O2)O1 (stereo not given in full) | 1.54 | 0.648 (inactive) | -0.29 (inactive) | -0.2 (inactive) | 1.95 | -0.167 (inactive) | 0.0224 | 0.614 | 0.671 | -0.068 | 1.21 | -0.197 | -0.287 | 0.0184 (inactive) | 1.12 | 0.18 | -0.0617 | 0.743 | 0.415 | 0.367
3 | CCOC(=O)[C@H](CC(C)C)NC(=O)CCC1CC(OC(=O)NCc2cccc3ccccc23)CC2(CCCC(COC(=O)NCc3ccncc3)O2)O1 (stereo not given in full) | 1.56 | 0.649 (inactive) | 0.462 (inactive) | 0.678 (inactive) | 1.58 | 0.409 (inactive) | -0.166 | 0.433 | 0.789 | 0.157 | 0.741 | -0.131 | -0.377 | -0.00923 (inactive) | 1.2 | 1.06 | 0.363 | 0.887 | 0.559 | -0.177
4 | CC(CCN1CCCCc2nc(C)c(C)cc21)=NO[C@@H](C)c1cn([C@H](CO)Cc2ccccc2)nn1 | 1.03 | 0.725 (inactive) | -0.0001 (inactive) | 0.17 (inactive) | 1.16 | 0.457 (inactive) | -0.0383 | 0.377 | 0.474 | 0.0317 | 0.683 | -0.217 | -0.46 | 0.16 (inactive) | 0.0253 | 0.54 | 0.593 | 0.902 | 1.17 | 0.788
5 | COc1cccc([C@H]2Oc3ccc(OC)cc3C(=NOC[C@@H](O)COCc3ccco3)[C@@H]2O)c1 | -1.03 | -2.24 (inactive) | -1.36 (inactive) | -1.22 (inactive) | -1.32 | 0.32 (inactive) | -0.103 | -0.149 | -1.88 | -0.274 | -0.12 | -0.644 | -0.798 | -0.469 (inactive) | -0.0458 | -0.754 | -1.44 | -1.3 | 0.13 | 1.29
